The nature of experiment [1]: qHTS assay to identify small molecule agonists of the RXR signaling pathway - cell viability counter screen (AID 1159529). Note: nearly all actives have a fitted effect of over 50% in size. Note: potency is the fitted concentration of half-maximal effect. Summed up: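 RXR-alpha-UAS-bla HEK 293T cells in medium with 2% charcoal-stripped FBS were pre-incubated 5 hr, then compound-treated 16 hr at 37 C. Viability was read by CellTiter-Glo luminescence in the same wells as the beta-lactamase assay, with tetraoctyl ammonium bromide as positive control.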

Experiment [2] can be described thus: qHTS assay to identify small molecule antagonists of the retinoid acid receptor (RAR) signaling pathway - cell viability counter screen (AID 1159551). Note: nearly all actives have a fitted effect of over 35% in size. Put shortly: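 In this counter screen, the RARE-luciferase line C3RL4 was exposed for 6 h at 37 C and 5% CO2 to compounds with retinol at 1 uM final. Cellular ATP, read by luminescence, served as the viability measure.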
For orientation: Quantitative high-throughput screening tests each substance at several concentrations.

Experiment [3] can be described thus: qHTS assay to identify small molecule antagonists of the retinoic acid receptor (RAR) signaling pathway (AID 1159552; note: nearly all actives have a fitted effect of over 50% in size; note: potency is the fitted concentration of half-maximal effect). Summed up:
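Retinol signaling pathway inhibitors screened in C3RL4 RARE-luciferase reporter cells seeded overnight at 37 C, then compounds added with 1 uM (final) retinol as pathway substrate. After 6 hr at 37 C, luciferase luminescence read after 30 min at room temperature.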

Experiment [4] can be described thus: qHTS assay to identify small molecule agonists of the retinoic acid receptor (RAR) signaling pathway (AID 1159553). Note: potency is the fitted concentration of half-maximal effect. Summed up: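 In this cell-based screen, 1,000 C3RL4 cells per well were cultured overnight, dosed with test chemicals in DMSO for 6 hr, and assessed for RARE luciferase luminescence.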

Inconclusive results are not listed. Activity calls are given as the source filed them. Calls come from the whole dose curve; as a rule, active = well fitted curve in the direction sought with a large enough effect in the repeat runs; inconclusive = weak or mixed curves; inactive = no such curve, though single readings can be large; an effect the other way counts as inactive or inconclusive.

For `Nc1ccc(S(=O)(=O)O)cc1`, the Potency entry in experiment [1], in experiment [2], in experiment [3] and in experiment [4] was “inactive” in each case.
With `NC(=O)N(O)[C@@H]1C=C[C@H](Oc2cccc(Oc3ccc(F)cc3)c2)C1`, the Potency result in experiment [1], in experiment [2] and in experiment [3] was “inactive” throughout. For the same compound, the Potency in experiment [4] is 61.1 µM (active).
In the case of `CCC(=O)OC/C=C/c1ccccc1`, the Potency entry in experiment [1] and in experiment [2] was “inactive” throughout.
Consider `CC(C)(C)C(=O)C(Oc1ccc(Cl)cc1)n1ccnc1` (stereo not drawn), for which the Potency result in experiment [1], in experiment [2] and in experiment [3] was “inactive” in each case.
For the compound `C/C(=N/NC(=O)c1ccncc1)C(=O)O`, the Potency result in experiment [1] and in experiment [2] was “inactive” each time.
As to `Cn1c(=O)c2c(ncn2CC(=O)O)n(C)c1=O`, the Potency entry in experiment [1] and in experiment [2] was “inactive” in each case.
With `Cc1cc(O)c2c(O)c3c(O)cccc3cc2c1`, the Potency result in experiment [1], in experiment [2], in experiment [3] and in experiment [4] was “inactive” in each case.
`CCCCCCCCCCCC[N+](C)(C)CCCS(=O)(=O)[O-]`: the Potency entry in experiment [1], in experiment [2], in experiment [3] and in experiment [4] was “inactive” in each case.
On to `C1COCO1`, for which the Potency result in experiment [1] and in experiment [2] was “inactive” throughout.
As for `CC(CCc1ccc2c(c1)OCO2)NN` (stereo not drawn), the Potency result in experiment [1], in experiment [2] and in experiment [3] was “inactive” in each case.
In the case of `CO[C@@]12[C@H](COC(N)=O)C3=C(C(=O)C(C)=C(N)C3=O)N1C[C@@H]1N[C@@H]12`, the Potency result in experiment [1] and in experiment [2] was “inactive” throughout. The Potency in experiment [3] was 10.6 µM (active).
Turning to `CCOC(=O)[C@@H](C)Oc1ccc(Oc2nc3ccc(Cl)cc3o2)cc1`, the Potency result in experiment [1], in experiment [2] and in experiment [3] was “inactive” each time.
With `CC(C)OCC1CO1` (stereo not drawn), the Potency result in experiment [1], in experiment [2] and in experiment [3] was “inactive” in each case.
Consider `OCC1CC=CCC1` (stereo not drawn), for which the Potency entry in experiment [1], in experiment [2] and in experiment [3] was “inactive” each time.
In the case of `O=C(O)c1snc(Cl)c1Cl`, the Potency result in experiment [1] and in experiment [2] was “inactive” in each case.
As to `C/C=C(\C)C(=O)OCCC(C)CCC=C(C)C` (stereo not drawn), the Potency entry in experiment [1] and in experiment [2] was “inactive” in each case.
Turning to `CCCC1C(CC)=CC(CC)=CN1c1ccccc1` (stereo not drawn), the Potency entry in experiment [1], in experiment [2] and in experiment [3] was “inactive” in each case.
On to `CN1CCN(CCCN2c3ccccc3Sc3ccc(S(=O)(=O)N(C)C)cc32)CC1`, for which the Potency in experiment [1] was 23.9 µM (active). The Potency entry in experiment [2] is “inactive”.
For the compound `CN(C)C(=O)Nc1ccc(Oc2ccc(Cl)cc2)cc1`, the Potency entry in experiment [1], in experiment [2] and in experiment [3] was “inactive” in each case. The Potency in experiment [4] was 61.1 µM (active).
With `CCCCCCCCCCCC[N+](C)(C)CC(=O)[O-]`, in experiment [1], the Potency is 24.5 µM (active). The Potency entry in experiment [2], in experiment [3] and in experiment [4] was “inactive” in each case.
As to `C[N+]1(C)CCC(=C(c2ccccc2)c2ccccc2)CC1`, the Potency entry in experiment [1], in experiment [2], in experiment [3] and in experiment [4] was “inactive” in each case.
Consider `CCCCCCCCCCCC(=O)[O][Sn]([CH2]CCC)([CH2]CCC)[O]C(=O)CCCCCCCCCCC`, for which the Potency result in experiment [1], in experiment [2] and in experiment [4] was “inactive” in each case. The Potency in experiment [3] is 29.8 µM (active).
On to `CCCCC(CC)C(=O)OCCOCCOCCOCCOC(=O)C(CC)CCCC` (stereo not drawn), for which the Potency entry in experiment [1], in experiment [2], in experiment [3] and in experiment [4] was “inactive” throughout.
Regarding `CC(C)CCCCCOC(=O)CCCCC(=O)OCCCCCC(C)C`, the Potency entry in experiment [1], in experiment [2], in experiment [3] and in experiment [4] was “inactive” throughout.
With `CC(C)CCCC(=O)O`, the Potency result in experiment [1], in experiment [2], in experiment [3] and in experiment [4] was “inactive” each time.
For the compound `CCCCN(CCCC)C(=S)SSC(=S)N(CCCC)CCCC`, the Potency was 48.5 µM (active) in experiment [1] and 1.52 µM (active) in experiment [4]. Moreover, the Potency entry in experiment [2] and in experiment [3] was “inactive” each time.
In the case of `CCOc1cc(N)c(Cl)cc1C(=O)NCC1CN(Cc2ccc(F)cc2)CCO1` (stereo not drawn), the Potency result in experiment [1], in experiment [2], in experiment [3] and in experiment [4] was “inactive” in each case.
Consider `Nc1c(I)cc(I)c(C(=O)N(CCC(=O)O)c2ccccc2)c1I`, for which the Potency result in experiment [1], in experiment [2], in experiment [3] and in experiment [4] was “inactive” each time.
In the case of `O=C(CCC1CCN(Cc2ccccc2)CC1)c1ccc2c(c1)NCCCC2`, the Potency entry in experiment [1], in experiment [2], in experiment [3] and in experiment [4] was “inactive” throughout.
For `CC1=NN(c2ccc(C(=O)O)cc2)C(=O)C1`, the Potency entry in experiment [1], in experiment [2] and in experiment [3] was “inactive” each time. The Potency in experiment [4] was 68.6 µM (active).
On to `CC(C)=CC=O`, for which the Potency entry in experiment [1], in experiment [2], in experiment [3] and in experiment [4] was “inactive” throughout.
With `O=C(Nc1ccc([N+](=O)[O-])cc1)Nc1ccc([N+](=O)[O-])cc1`, the Potency in experiment [1] was 0.952 µM (active). The Potency entry in experiment [2], in experiment [3] and in experiment [4] was “inactive” in each case.
As to `CC1(C)C(=O)N(Br)C(=O)N1Cl`, the Potency entry in experiment [1], in experiment [2], in experiment [3] and in experiment [4] was “inactive” each time.
As for `C=CC(=C)CCCC(C)(C)OC(C)=O`, the Potency result in experiment [1], in experiment [2], in experiment [3] and in experiment [4] was “inactive” each time.
As to `NC(=O)Nc1ccc(Cl)c(Cl)c1`, the Potency entry in experiment [1], in experiment [2], in experiment [3] and in experiment [4] was “inactive” each time.
`Cc1nc2ccccc2s1`: the Potency entry in experiment [1], in experiment [2], in experiment [3] and in experiment [4] was “inactive” in each case.
With `ON(Cc1ccccc1)Cc1ccccc1`, the Potency entry in experiment [1], in experiment [2], in experiment [3] and in experiment [4] was “inactive” each time.
As to `CC(C)c1nnc2ccc(-c3ocnc3-c3cc(F)ccc3F)cn12`, the Potency entry in experiment [1], in experiment [2] and in experiment [4] was “inactive” in each case. Besides, the Potency in experiment [3] was 27.3 µM (active).
On to `O=C(O)Cc1ccc(-c2ccccc2)cc1`, for which the Potency entry in experiment [1], in experiment [2], in experiment [3] and in experiment [4] was “inactive” each time.
As for `CCC(C)(C)C1CCC(O)CC1` (stereo not drawn), the Potency entry in experiment [1], in experiment [2], in experiment [3] and in experiment [4] was “inactive” each time.
Regarding `O=C(O)c1ccccc1NCCc1ccccc1`, the Potency result in experiment [1], in experiment [2] and in experiment [3] was “inactive” in each case. Further, the Potency in experiment [4] is 23.7 µM (active).

(Values after PubChem BioAssay (Tox21).)
